Drawing on PubChem BioAssay (EPA / NIEHS), this text covers AC50 and outcome for 8 molecules.

Where “and” joins values, the source holds several entries; their conditions need not be identical. Identical values can stand only once. Results filed as inconclusive are left out. A structure can be active in one record and inactive in another. Calls of active or inactive are those of the source. The calls were made as follows, unless noted: active = hit-call score of the fitted dose curve at least 0.9, where 1 is the maximum; inconclusive = response in the unintended direction; inactive = score below 0.9.

The target of assay [1] is human CYP2C9, CYP2C9 (gene 1559) (UniProt P11712). The assay is described as follows: NVS_ADME_hCYP2C9: NovaScreen (NVS) CYP450-related Enzyme Activity (ADME) Assay for human CYP2C9 (AID 2283108). In outline:
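Fluorescence readout of CYP2C9 activity (SF9-expressed human enzyme) at 0.75 h. The primary screen used 10 uM in duplicate, with concentration-response follow-up for actives; acetonitrile was the negative control.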

In assay [2] the target is Cytochrome P450 2C19 (Homo sapiens) (UniProt P33261). The assay is described as follows: NVS_ADME_hCYP2C19: NovaScreen (NVS) CYP450-related Enzyme Activity (ADME) Assay for human CYP2C19 (AID 2283113).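 Also: potency for inhibition seen as loss of fluorescent signal.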 In outline: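 Recombinant insect-cell-expressed enzyme, fluorescent substrate, 1 h after chemical addition, fluorescence intensity. Baseline = acetonitrile vehicle; activity scored as signal loss. Primary HTS single concentration 10 uM, duplicate; actives retested in concentration series.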

Assay [3] deals with human CYP2D6, CYP2D6 (gene 1565) (UniProt P10635). Briefly: NVS_ADME_hCYP2D6: NovaScreen (NVS) CYP450-related Enzyme Activity (ADME) Assay for human CYP2D6 (AID 2283107). The method, boiled down: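 Fluorescence intensity read 1 h post-dosing; insect-cell-expressed recombinant protein with fluorogenic substrate, no cells. Activity is scored as signal loss relative to acetonitrile baseline, first at a single 10 uM concentration in duplicate, then as concentration series for confirmed actives.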

Assay [4] addresses Cytochrome P450 3A4 (Homo sapiens) (UniProt P08684). The assay is described as follows: NVS_ADME_hCYP3A4: NovaScreen (NVS) CYP450-related Enzyme Activity (ADME) Assay for human CYP3A4 (AID 2283110). In outline: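 Compounds were first screened in duplicate at 10 uM against recombinant CYP3A4 produced in insect cells, then actives were run in concentration series. Enzyme activity was measured by fluorescence after 0.33 hour, with acetonitrile as baseline.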

For assay [5], the system named is rat CYP2B1, gene 24300. Briefly: NVS_ADME_rCYP2B1: NovaScreen (NVS) CYP450-related Enzyme Activity (ADME) Assay for rat CYP2B1 (AID 2283117). In outline: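 Recombinant rat CYP2B1 with fluorogenic substrate, read at 0.75 h. Primary screen in duplicate at 10 uM; compounds meeting threshold (e.g., 30% inhibition) re-run in concentration-response up to 20 uM. Fitted against acetonitrile control.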

Assay [6] deals with rat CYP2C11, Cyp2c11 (gene 29277) (UniProt P08683). The assay is described as follows: NVS_ADME_rCYP2C11: NovaScreen (NVS) CYP450-related Enzyme Activity (ADME) Assay for rat CYP2C11 (AID 2283118). The method, boiled down:
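Cell-free recombinant rat enzyme with fluorescent substrate; readout 0.33 h after dosing, loss of signal versus acetonitrile control. Initial duplicate single-point at 10 uM; actives rerun in concentration series.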

For assay [7], the system named is rat CYP2C6, gene 293989. The assay is described as follows: NVS_ADME_rCYP2C6: NovaScreen (NVS) CYP450-related Enzyme Activity (ADME) Assay for rat CYP2C6 (AID 2283120). In outline: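 Cell-free recombinant rat CYP2C6 with fluorogenic substrate, read by fluorescence 1 h after dosing; acetonitrile as negative control. Primary screen at 10 uM in duplicate, actives then in concentration-response up to 20 uM.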

For assay [8], the system named is rat CYP3A1, gene 25642. The assay is described as follows: NVS_ADME_rCYP3A1: NovaScreen (NVS) CYP450-related Enzyme Activity (ADME) Assay for rat CYP3A1 (AID 2283126). The method, boiled down: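 Cell-free recombinant CYP assay with fluorescent substrate, read 0.5 h after dosing. Screened at 10 uM in duplicate, hits at up to 20 uM in concentration-response; loss of signal versus acetonitrile baseline.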

Assay [9] concerns the target rat CYP3A2, Cyp3a2 (gene 266682) (UniProt P05183). The assay is described as follows: NVS_ADME_rCYP3A2: NovaScreen (NVS) CYP450-related Enzyme Activity (ADME) Assay for rat CYP3A2 (AID 2283128). In outline: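 Cell-free rat CYP3A2 enzyme assay with fluorescent substrate, read 0.5 h after dosing. Primary duplicate screen at 10 uM; actives run in concentration-response up to 20 uM, relative to acetonitrile baseline.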

The target in assay [10] is human Caspase 5 (CASP5), CASP5 (gene 838) (UniProt P51878). The assay is described as follows: NVS_ENZ_hCASP5: NovaScreen (NVS) Enzymatic Assay for human Caspase 5 (CASP5) (AID 2283137). The method, boiled down:
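E. coli-derived enzyme, cell-free, 2 h incubation, fluorescence intensity. 25 uM duplicate single-point; hits → concentration series to 50 uM. DMSO baseline, positive/negative controls on every plate.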

Assay [11] deals with rat CYP2A1, Cyp2a1 (gene 24894) (UniProt P11711). Briefly: NVS_ADME_rCYP2A1: NovaScreen (NVS) CYP450-related Enzyme Activity (ADME) Assay for rat CYP2A1 (AID 2283114; active = hit-call score of the fitted dose curve at least 0.9, where 1 is the maximum; inactive = score below 0.9). In outline:
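Recombinant rat CYP2A1, cell-free, fluorogenic substrate turnover read by fluorescence intensity 0.75 h after dosing. Primary screen at 10 uM in duplicate; actives rerun as concentration-response up to 20 uM; loss of signal versus acetonitrile control.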

Assay [12] has as its target rat CYP2C12, Cyp2c12 (gene 25011) (UniProt P11510). Briefly: NVS_ADME_rCYP2C12: NovaScreen (NVS) CYP450-related Enzyme Activity (ADME) Assay for rat CYP2C12 (AID 2283119). The method, boiled down:
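Cell-free recombinant rat CYP2C12 activity read by fluorescence 0.5 h after dosing; loss of signal versus acetonitrile control. Primary screen in duplicate at 10 uM; actives then run in concentration-response format.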

Assay [13] deals with rat CYP2C13, Cyp2c13 (gene 171521) (UniProt P20814). The assay is described as follows: NVS_ADME_rCYP2C13: NovaScreen (NVS) CYP450-related Enzyme Activity (ADME) Assay for rat CYP2C13 (AID 2283121). The method, boiled down: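 Recombinant rat CYP2C13 with fluorogenic substrate, 0.75 h cell-free incubation; primary screen in duplicate at 10 uM, actives followed in concentration series. Fluorescence loss relative to acetonitrile control indicates inhibition.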

Assay [14] concerns the target human Acetylcholinesterase (AChE), ACHE (gene 43) (UniProt P22303). Briefly: NVS_ENZ_hAChE: NovaScreen (NVS) Enzymatic Assay for human Acetylcholinesterase (AChE) (AID 2283129). The method, boiled down: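 Cell-free colorimetric enzyme-activity assay; compounds read 0.33 hour after dosing, loss of signal vs DMSO baseline. Primary screen in duplicate at 25 uM single concentration, with active compounds retested in concentration series.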

The target of assay [15] is rat CYP2A2, Cyp2a2 (gene 24895) (UniProt P15149). The assay is described as follows: NVS_ADME_rCYP2A2: NovaScreen (NVS) CYP450-related Enzyme Activity (ADME) Assay for rat CYP2A2 (AID 2283116). In outline: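 Cell-free recombinant rat CYP2A2 activity with fluorogenic substrate, fluorescence read 0.2 h after dosing. Chemicals screened at 10 uM in duplicate, hits then run in concentration-response up to 20 uM; signal loss versus acetonitrile baseline.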

Assay [16] concerns the target human AKT serine/threonine Kinase 1 (AKT1), AKT1 (gene 207) (UniProt P31749). The assay is described as follows: NVS_ENZ_hAKT1: NovaScreen (NVS) Enzymatic Assay for human AKT serine/threonine Kinase 1 (AKT1) (AID 2283138). The method, boiled down:
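Recombinant AKT1, specific substrate, cell-free; 1 h; fluorescence intensity/electrophoretic mobility shift. Duplicate single-point 25 uM, then singleton CRC max 50 uM. DMSO = negative control/baseline; signal loss = inhibition.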

Sequence of rat CYP2C11, Cyp2c11 (gene 29277) (P08683 whole entry, looked up): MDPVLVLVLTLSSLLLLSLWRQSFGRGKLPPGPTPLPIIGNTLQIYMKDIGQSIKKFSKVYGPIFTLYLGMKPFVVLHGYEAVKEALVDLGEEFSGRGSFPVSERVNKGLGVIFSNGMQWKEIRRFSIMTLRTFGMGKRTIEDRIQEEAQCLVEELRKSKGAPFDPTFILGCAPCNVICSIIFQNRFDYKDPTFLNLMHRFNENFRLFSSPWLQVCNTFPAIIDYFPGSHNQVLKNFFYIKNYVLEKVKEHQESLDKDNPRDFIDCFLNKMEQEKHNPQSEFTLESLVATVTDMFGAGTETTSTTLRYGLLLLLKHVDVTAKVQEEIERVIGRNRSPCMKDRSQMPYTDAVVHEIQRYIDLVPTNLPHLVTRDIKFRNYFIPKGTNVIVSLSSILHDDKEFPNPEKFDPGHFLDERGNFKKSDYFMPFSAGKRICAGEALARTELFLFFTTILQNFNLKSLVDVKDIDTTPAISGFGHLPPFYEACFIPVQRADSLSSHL
Sequence of human CYP2C9, CYP2C9 (gene 1559) (P11712 whole entry, looked up): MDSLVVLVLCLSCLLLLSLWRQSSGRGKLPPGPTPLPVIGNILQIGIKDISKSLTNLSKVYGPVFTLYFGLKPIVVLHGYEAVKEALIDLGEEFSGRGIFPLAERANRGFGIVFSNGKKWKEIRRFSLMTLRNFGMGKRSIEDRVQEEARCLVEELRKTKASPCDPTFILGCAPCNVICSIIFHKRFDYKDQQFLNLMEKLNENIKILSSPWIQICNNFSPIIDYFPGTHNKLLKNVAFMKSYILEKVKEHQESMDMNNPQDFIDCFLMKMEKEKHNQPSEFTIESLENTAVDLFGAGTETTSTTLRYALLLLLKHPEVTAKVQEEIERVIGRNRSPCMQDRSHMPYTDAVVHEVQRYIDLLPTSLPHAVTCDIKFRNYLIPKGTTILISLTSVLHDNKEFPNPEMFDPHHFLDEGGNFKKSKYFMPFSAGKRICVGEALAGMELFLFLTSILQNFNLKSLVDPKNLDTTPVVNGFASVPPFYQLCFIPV
Sequence of Cytochrome P450 3A4 (Homo sapiens) (P08684 whole entry, looked up): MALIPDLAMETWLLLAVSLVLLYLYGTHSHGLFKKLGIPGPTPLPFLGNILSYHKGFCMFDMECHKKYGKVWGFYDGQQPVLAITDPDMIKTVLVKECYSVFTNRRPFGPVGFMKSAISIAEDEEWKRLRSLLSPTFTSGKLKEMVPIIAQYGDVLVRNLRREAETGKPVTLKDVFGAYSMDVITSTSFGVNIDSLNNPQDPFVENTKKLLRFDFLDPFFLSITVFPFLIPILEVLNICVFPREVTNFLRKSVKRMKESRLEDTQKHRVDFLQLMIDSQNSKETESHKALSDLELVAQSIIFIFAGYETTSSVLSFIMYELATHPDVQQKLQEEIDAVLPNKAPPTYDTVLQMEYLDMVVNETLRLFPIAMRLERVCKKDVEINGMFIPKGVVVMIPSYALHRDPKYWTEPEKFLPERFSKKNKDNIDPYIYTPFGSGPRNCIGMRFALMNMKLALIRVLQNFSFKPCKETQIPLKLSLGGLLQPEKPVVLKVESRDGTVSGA
Sequence of rat CYP3A2, Cyp3a2 (gene 266682) (P05183 whole entry, looked up): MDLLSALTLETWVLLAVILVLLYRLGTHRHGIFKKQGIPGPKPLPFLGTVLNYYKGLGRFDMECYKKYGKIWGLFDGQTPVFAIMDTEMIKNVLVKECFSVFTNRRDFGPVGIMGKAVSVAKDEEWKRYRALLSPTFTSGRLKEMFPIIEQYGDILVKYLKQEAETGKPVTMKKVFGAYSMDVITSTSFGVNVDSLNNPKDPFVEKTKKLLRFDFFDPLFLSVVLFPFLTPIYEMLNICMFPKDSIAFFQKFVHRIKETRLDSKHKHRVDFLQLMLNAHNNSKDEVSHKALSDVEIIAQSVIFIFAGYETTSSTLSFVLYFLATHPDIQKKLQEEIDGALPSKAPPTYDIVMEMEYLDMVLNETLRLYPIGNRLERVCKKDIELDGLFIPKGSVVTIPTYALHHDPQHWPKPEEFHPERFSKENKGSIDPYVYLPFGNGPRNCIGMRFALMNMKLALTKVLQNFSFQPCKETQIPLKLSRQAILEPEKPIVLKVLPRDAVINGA
Sequence of rat CYP2C12, Cyp2c12 (gene 25011) (P11510 whole entry, looked up): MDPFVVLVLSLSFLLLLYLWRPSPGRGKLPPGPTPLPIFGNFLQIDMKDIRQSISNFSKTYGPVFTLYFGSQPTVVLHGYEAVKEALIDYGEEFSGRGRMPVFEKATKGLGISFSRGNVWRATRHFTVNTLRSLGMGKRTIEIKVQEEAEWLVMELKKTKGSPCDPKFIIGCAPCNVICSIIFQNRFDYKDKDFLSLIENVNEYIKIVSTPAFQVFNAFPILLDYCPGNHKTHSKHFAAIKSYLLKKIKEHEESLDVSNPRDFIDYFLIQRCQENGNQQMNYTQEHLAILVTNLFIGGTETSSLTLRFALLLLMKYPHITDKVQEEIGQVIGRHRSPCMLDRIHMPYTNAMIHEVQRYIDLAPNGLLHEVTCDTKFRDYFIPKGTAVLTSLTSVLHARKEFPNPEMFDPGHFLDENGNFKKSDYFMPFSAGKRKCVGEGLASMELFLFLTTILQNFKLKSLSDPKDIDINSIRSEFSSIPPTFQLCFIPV
Sequence of rat CYP2A1, Cyp2a1 (gene 24894) (P11711 whole entry, looked up): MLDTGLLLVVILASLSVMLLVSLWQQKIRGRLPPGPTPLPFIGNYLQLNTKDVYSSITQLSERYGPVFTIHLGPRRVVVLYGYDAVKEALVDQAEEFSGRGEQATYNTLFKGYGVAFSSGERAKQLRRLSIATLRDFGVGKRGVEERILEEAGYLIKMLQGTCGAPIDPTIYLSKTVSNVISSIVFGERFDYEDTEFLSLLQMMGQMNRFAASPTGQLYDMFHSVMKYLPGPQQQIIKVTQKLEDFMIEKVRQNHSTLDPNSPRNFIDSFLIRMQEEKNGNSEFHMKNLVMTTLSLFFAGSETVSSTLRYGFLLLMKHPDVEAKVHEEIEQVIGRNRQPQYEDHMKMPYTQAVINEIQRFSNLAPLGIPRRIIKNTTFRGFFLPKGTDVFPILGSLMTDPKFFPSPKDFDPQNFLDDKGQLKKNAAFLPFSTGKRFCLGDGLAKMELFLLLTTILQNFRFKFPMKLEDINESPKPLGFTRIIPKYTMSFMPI
Sequence of human CYP2D6, CYP2D6 (gene 1565) (P10635 whole entry, looked up): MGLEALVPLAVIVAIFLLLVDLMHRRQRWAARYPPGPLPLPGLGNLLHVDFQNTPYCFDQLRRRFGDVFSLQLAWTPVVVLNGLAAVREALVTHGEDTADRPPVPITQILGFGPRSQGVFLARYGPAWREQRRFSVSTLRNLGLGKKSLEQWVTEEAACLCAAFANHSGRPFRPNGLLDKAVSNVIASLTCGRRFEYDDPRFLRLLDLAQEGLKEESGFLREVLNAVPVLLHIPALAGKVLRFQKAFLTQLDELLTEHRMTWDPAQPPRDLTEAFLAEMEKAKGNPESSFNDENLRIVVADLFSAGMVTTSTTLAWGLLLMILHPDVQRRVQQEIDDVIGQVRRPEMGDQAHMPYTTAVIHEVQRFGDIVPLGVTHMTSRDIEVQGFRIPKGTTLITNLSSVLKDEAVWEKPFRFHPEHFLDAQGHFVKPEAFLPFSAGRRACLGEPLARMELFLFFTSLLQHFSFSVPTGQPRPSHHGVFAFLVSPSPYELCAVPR
Sequence of rat CYP2C13, Cyp2c13 (gene 171521) (P20814 whole entry, looked up): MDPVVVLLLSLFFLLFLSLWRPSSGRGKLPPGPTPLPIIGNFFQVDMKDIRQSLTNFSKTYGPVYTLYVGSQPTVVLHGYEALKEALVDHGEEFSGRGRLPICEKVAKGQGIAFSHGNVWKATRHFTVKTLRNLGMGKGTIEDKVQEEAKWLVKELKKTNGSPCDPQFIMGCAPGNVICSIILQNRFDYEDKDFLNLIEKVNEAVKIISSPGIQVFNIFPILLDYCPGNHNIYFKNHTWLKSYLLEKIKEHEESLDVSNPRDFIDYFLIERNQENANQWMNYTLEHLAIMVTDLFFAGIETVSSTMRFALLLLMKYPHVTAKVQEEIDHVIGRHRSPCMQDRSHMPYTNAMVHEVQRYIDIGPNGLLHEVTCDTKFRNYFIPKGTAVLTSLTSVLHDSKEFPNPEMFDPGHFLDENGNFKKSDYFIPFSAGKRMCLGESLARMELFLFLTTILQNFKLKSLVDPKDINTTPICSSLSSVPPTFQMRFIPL
Sequence of rat CYP2A2, Cyp2a2 (gene 24895) (P15149 whole entry, looked up): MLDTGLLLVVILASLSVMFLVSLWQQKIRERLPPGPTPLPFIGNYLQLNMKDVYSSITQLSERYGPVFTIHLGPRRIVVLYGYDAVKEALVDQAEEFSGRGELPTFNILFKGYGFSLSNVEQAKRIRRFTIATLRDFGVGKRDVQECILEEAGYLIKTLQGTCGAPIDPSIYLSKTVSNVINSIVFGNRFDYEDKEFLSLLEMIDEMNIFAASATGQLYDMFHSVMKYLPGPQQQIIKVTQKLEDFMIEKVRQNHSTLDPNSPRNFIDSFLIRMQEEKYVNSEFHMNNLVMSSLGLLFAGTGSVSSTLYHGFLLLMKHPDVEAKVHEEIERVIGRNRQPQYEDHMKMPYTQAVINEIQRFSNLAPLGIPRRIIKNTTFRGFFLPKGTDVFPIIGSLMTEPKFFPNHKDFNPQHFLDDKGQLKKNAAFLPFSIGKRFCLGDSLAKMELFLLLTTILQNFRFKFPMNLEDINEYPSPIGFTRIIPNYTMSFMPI
Sequence of human AKT serine/threonine Kinase 1 (AKT1), AKT1 (gene 207) (P31749 whole entry, looked up): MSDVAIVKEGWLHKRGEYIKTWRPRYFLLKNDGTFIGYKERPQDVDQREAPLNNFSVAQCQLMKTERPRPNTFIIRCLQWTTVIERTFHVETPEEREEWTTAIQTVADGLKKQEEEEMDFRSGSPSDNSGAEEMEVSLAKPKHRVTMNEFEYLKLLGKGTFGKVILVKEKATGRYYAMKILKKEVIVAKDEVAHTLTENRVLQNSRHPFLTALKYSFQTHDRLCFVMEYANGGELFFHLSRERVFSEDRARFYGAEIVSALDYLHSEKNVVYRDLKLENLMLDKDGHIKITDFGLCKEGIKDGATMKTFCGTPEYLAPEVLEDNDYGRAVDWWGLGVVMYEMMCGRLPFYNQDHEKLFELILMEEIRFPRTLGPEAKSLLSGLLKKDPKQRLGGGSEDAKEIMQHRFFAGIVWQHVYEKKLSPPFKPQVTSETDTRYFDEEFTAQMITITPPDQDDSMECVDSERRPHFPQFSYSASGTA

In general, AC50 refers to the concentration at which the activity in the assay is half-maximal. `COP(=S)(OC)Oc1ccc(S(=O)(=O)N(C)C)cc1`: the AC50 is 0.0779 µM (active) in assay [1] and 190 nM (active) in assay [2].

`CCCCCCCCC(=O)NCc1ccc(O)c(OC)c1`: the concentration at half-maximal activity (AC50) in assay [3] was 3.45 µM (active); in assay [1], 3.95 µM (active); in assay [2] it was 1660 nM (active).

On to `O=C1C2(Cl)C3(Cl)C4(Cl)C(Cl)(Cl)C5(Cl)C3(Cl)C1(Cl)C5(Cl)C24Cl` (centres undefined), for which the AC50 in [1] was 82.1 nM (active) and 2.8 µM (active) and 487 nM (active); in assay [2] it was 458 nM (active) and 1.44 µM (active) and 374 nM (active); in assay [5], 1.61 µM (active) and 5.98 µM (active); in assay [6], 193 nM (active) and 1.16 µM (active) and 250 nM (active); in [7] it was 7.93 µM (active) and 5.36 µM (active); in [8], 6.55 µM (active) and 3.69 µM (active). The AC50 in assay [9] is 3.98 µM (active) and 7.08 µM (active) and 1.19 µM (active). Moreover, the result in [4], in assay [5] and in assay [10] was inactive.

Take `CCOC(=O)Nc1cccc(OC(=O)Nc2ccccc2)c1`: the AC50 is 6.84 µM (active) in [11], 10 µM (active) in [12] and 10.4 µM (active) in [13].

In the case of `COc1cc2c(cc1OC)[C@@]13CCN4CC5=CCO[C@H]6CC(=O)N2[C@H]1[C@H]6[C@H]5C[C@H]43`, the AC50 in assay [3] is 5 µM (active).

In the case of `Oc1cccc2cccnc12`, the molecule was classed as inactive in assay [14].

Take `Clc1ccc(C2(Cn3cncn3)CC(Br)CO2)c(Cl)c1` (centres undefined): the half-maximal activity concentration (AC50) in assay [1] is 6.63 µM (active); in [4] it was 2 µM (active); in [2] it was 243 nM (active); in assay [11] it was 0.577 µM (active); in assay [15], 0.0829 µM (active); in assay [5] it was 41.1 nM (active). For the same molecule, the AC50 in assay [6] is 1.59 µM (active); in assay [12] it was 11 µM (active); in [7], 4.68 µM (active); in assay [13] it was 1.87 µM (active); in [8], 721 nM (active); in assay [9], 1.91 µM (active).

As for `CCOP(=S)(OCC)SCSP(=S)(OCC)OCC`, the AC50 in [2] was 4360 nM (active). For the same molecule, in assay [16], the molecule was called inactive.
